Over roughly 33,000 sequences, “E-score (-0.5 to 0.5)” has its median near -0.053; the highest 2% begin near 0.37. The entries come from a sample that favours the highest values as a whole.
biological target: Hap1 (UniProt P0CE41); experiment: PBM E-score (8-mer binding enrichment) (E-score (-0.5 to 0.5)); higher = stronger / more preferred TF binding; conditions: protein concentration: 200 nM; construct: GST-DNA-binding domain
In short: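 Universal all-10-mer Agilent arrays, fresh or stripped once, were converted to double-stranded form by primer extension. GST-tagged yeast transcription factors from PURExpress in vitro transcription/translation, full-length or DNA-binding domain only, were applied at about 100-200 nM and detected with fluorescent anti-GST. After masliner normalisation, the Universal PBM Analysis Suite scored each ungapped eight-base word together with its reverse complement by E-score.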

Sequence of UniProt P0CE41 (P0CE41 whole entry, the tested form may be a part): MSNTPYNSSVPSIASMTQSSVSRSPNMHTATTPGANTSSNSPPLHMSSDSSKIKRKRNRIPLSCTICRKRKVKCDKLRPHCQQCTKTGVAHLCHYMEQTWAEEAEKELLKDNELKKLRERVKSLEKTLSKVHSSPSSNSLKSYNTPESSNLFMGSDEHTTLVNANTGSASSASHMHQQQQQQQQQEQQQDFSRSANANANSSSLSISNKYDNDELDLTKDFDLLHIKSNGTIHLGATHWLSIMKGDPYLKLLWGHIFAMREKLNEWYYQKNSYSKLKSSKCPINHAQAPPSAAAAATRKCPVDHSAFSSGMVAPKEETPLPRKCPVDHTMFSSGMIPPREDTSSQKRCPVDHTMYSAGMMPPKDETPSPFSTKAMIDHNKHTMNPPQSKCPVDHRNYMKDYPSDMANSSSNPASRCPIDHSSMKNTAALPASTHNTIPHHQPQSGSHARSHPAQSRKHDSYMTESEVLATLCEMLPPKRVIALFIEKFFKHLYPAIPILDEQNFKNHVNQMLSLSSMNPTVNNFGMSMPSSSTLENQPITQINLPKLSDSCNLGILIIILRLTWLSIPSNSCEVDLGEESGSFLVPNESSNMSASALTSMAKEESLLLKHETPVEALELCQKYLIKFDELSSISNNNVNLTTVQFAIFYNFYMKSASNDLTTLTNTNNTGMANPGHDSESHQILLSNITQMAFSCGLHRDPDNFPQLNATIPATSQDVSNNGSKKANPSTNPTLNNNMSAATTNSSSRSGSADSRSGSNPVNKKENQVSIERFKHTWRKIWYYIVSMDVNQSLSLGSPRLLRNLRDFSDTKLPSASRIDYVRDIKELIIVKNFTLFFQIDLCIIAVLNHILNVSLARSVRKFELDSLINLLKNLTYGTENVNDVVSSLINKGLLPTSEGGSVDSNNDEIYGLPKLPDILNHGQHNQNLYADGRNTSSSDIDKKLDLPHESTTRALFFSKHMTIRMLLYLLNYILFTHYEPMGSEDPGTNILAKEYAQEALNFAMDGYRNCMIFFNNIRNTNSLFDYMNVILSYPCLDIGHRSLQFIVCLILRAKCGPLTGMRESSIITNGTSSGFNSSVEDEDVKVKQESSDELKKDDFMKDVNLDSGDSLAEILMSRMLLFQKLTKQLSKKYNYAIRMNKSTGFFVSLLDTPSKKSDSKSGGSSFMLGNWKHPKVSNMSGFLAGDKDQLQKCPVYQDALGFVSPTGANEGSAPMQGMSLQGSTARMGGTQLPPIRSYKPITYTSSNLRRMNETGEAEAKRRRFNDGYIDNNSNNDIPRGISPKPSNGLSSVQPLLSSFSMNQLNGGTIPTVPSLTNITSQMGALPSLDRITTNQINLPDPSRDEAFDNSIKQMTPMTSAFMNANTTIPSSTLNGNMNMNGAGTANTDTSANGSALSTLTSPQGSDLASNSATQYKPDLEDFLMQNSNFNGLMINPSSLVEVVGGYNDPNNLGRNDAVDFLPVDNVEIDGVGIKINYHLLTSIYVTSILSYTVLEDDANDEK

| Sequence | PBM E-score |
| --- | --- |
| AACGGCCG | 0.405 |
| TATATTGA | 0.0255 |
| ATCCGTCA | 0.212 |
| AACGCCGA | 0.447 |
| AGGCGGAG | 0.175 |
| ACTCCCAT | -0.176 |
| CCGGAAAG | 0.307 |
| AATTGGAC | 0.0155 |
| CGGCGGTC | 0.244 |
| AATTTCCA | 0.0738 |
| AACCGGCA | 0.158 |
| ACCAGAGT | -0.222 |
| AGACTTAA | -0.18 |
| AGGACAGC | -0.0413 |
| CGGACGAA | 0.431 |
| ATTTCGGA | 0.415 |
| AGCCGATG | 0.233 |
| ATCCCAAG | -0.0728 |
| ACATCGGA | 0.265 |
| GGAATTAA | 0.419 |
| GAGGGAGC | -0.175 |
| GCGGGCGA | 0.296 |
| CATCCGTA | 0.2 |
| ACTCCGAA | 0.397 |
| AGGGTATA | 0.254 |
| CGTACGAC | -0.0847 |

| Sequence | PBM E-score |
| --- | --- |
| ACGGAGAG | 0.284 |
| ACGATAGC | 0.0603 |
| GGGACATA | 0.0939 |
| GCAGCTTA | -0.171 |
| ATACCCCC | 0.283 |
| TGAATTAA | -0.0149 |
| GGGACGGA | 0.227 |
| AGTGGACG | 0.0359 |
| CAGCCGAG | 0.238 |
| ACGCCGCA | 0.18 |
| AACGGTAG | -0.00937 |
| AGCCCTAC | -0.129 |
| ATCTCTAC | -0.223 |
| AACTCTGG | -0.202 |
| AGCCAGGC | -0.141 |
| AGGTTCAA | -0.0501 |
| CGCCGTAG | 0.187 |
| ATCCGTTC | 0.233 |
| CCGCCGGC | 0.373 |
| GACCACTC | 0.0772 |
| GGATCCAC | 0.059 |
| GCGACGGA | 0.258 |
| GTATCCCA | -0.135 |
| AATCCGGG | 0.409 |
| AAACGGAG | 0.258 |
| ATTGCTCG | 0.137 |

| Sequence | PBM E-score |
| --- | --- |
| TCTCCAGA | -0.0567 |
| ATCCGGAG | 0.424 |
| TTCCGGAA | 0.466 |
| CGGCGATA | 0.472 |
| CTGAGATC | -0.171 |
| GGGTGTTA | 0.0847 |
| GCCCCGGA | 0.391 |
| GCGGAGAA | 0.349 |
| AACCGAGT | 0.157 |
| CGGTCATC | 0.192 |
| CATCCCGG | 0.312 |
| ACTTTATG | -0.17 |
| ATTTCCAG | 0.129 |
| CGGACCAC | 0.279 |
| GCGGTGGA | 0.0678 |
| ATCCGACC | 0.307 |
| CCGAAATC | 0.401 |
| AATAGATA | -0.00886 |
| GGGTCGTA | 0.0749 |
| GCTCTGTA | -0.234 |
| AGCGGCGG | 0.291 |
| AGCCCGAG | 0.208 |
| AACCGGAC | 0.369 |
| GCATTAGA | -0.112 |
| CTATCGCC | 0.102 |
| GCGATAGA | 0.223 |

| Sequence | PBM E-score |
| --- | --- |
| ATGTCCCG | 0.234 |
| ACGGCCGG | 0.392 |
| AGCCGAAA | 0.329 |
| TAGCCGGA | 0.407 |
| ACGGAAAA | 0.317 |
| CGGTTGAG | 0.18 |
| ACCGGATG | 0.329 |
| ATTCTCCG | 0.394 |
| CCCGAAAC | 0.208 |
| AGTACGGG | -0.028 |
| AAGCGTAC | -0.292 |
| CGATAAAA | 0.382 |
| TATCCAGA | -0.0797 |
| ACCAAACT | -0.13 |
| CCCGGTAA | 0.387 |
| AGTTACCG | 0.266 |
| GATATCGC | 0.304 |
| GCCCGACA | 0.255 |
| ACCACTTA | -0.00971 |
| CGTTGGTC | -0.0912 |
| CACCGGTG | 0.24 |
| CCGGAAAC | 0.426 |
| GAAGGCAA | -0.137 |
| CCGATCGA | 0.325 |
